Common to all, as to test: NCI-60 one-dose screen, 48 h (100 = growth as untreated, 0 = no growth, -100 = all killed)
Test [1] has as its system HCT-15 colon. The conditions noted are these: 10 µM unless noted.
For test [2], the system named is HT29 colon. The conditions noted are these: 10 µM unless noted.
Test [3] concerns U251 CNS. The conditions noted are these: 10 µM unless noted.
Test [4] concerns PC-3 prostate. The conditions noted are these: 10 µM unless noted.
Test [5] has as its system SK-MEL-5 melanoma. The conditions noted are these: 10 µM unless noted.
The subject of test [6] is UACC-62 melanoma. The conditions noted are these: 10 µM unless noted.
Test [7] relates to LOX IMVI melanoma. The conditions noted are these: 10 µM unless noted.
Test [8] deals with SK-MEL-28 melanoma. The conditions noted are these: 10 µM unless noted.
The test system of test [9] is SK-MEL-2 melanoma. The conditions noted are these: 10 µM unless noted.
The subject of test [10] is EKVX NSCLC. The conditions noted are these: 10 µM unless noted.
Test [11] concerns SN12C renal. The conditions noted are these: 10 µM unless noted.
The test system of test [12] is UO-31 renal. The conditions noted are these: 10 µM unless noted.
In test [13] the test system is TK-10 renal. The conditions noted are these: 10 µM unless noted.
Test [14] concerns ACHN renal. The conditions noted are these: 10 µM unless noted.
Test [15] deals with CAKI-1 renal. The conditions noted are these: 10 µM unless noted.
Test [16] has as its system A498 renal. The conditions noted are these: 10 µM unless noted.
The subject of test [17] is CCRF-CEM leukemia. The conditions noted are these: 10 µM unless noted.
The test system of test [18] is MOLT-4 leukemia. The conditions noted are these: 10 µM unless noted.
For test [19], the system named is SNB-75 CNS. The conditions noted are these: 10 µM.
For test [20], the system named is SNB-19 CNS. The conditions noted are these: 10 µM unless noted.

Compounds without any hit were thinned out: in the full panel of roughly 83,000, 20% have a hit.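 96-well plates, one dose, 48 hours. Percent growth reported; active if below 10.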 Unmarked numbers belong to inactive results. Active and inactive are the calls of the source.

As for `Cn1cc(-c2cnc3ccc(NC(=O)Nc4ccc(F)c(Br)c4)cc3n2)cn1`, the growth in [1] is 19.3%; in test [2], 40%; in [3], 44.9%; in test [4] it was 0.663% (active); in [5] it was -9.12% (active); in test [6], -41.2% (active). The growth was 4.06% (active) in test [7]; 50.1% in test [8]; -3.42% (active) in test [9]; 29.7% in test [10]; 46.1% in test [11]; 16.9% in test [12]. The growth in [13] is 52%; in test [14] it was 20.2%; in [15], 12.8%; in [16], 16.5%; in test [17], 4.33% (active); in test [18], -21.2% (active).
As for `C=C(C)[C@@H]1C[C@@H]2Cc3cc(Cl)ccc3N1O2`, the growth in test [1] was 97.9%; in test [19] it was 99.2%; in test [20] it was 105%; in test [3], 94.5%; in test [4], 96.5%; in test [5], 95.8%. In addition, the growth in test [6] was 94.9%; in [7] it was 99.3%; in [8], 108%; in [9] it was 130%; in test [10] it was 84.7%; in test [11], 102%. The growth was 100% in test [12]; 129% in [13]; 99% in test [14]; 95.9% in test [15]; 96.3% in [16]; -70.8% (active) in [17].
`COC(=O)c1cc2cc(-c3ccc(OC)cc3)cnc2[nH]1`: the growth in test [1] was 11%; in test [19], 62.5%; in test [20], 42.4%; in [3], 12.6%; in test [4], 7.32% (active); in test [5], 30.9%. Besides, the growth in [6] was 23.8%; in test [7] it was 25.2%; in test [8], 56.1%; in test [9], 8.37% (active); in [10], 47%; in [11], 51.9%. In addition, the growth was 34.9% in test [12]; 38.9% in test [13]; 44% in [14]; -2.35% (active) in [15]; 28.1% in [16]; 22.3% in [17]. The growth in [18] is 22.8%.
For the molecule `CC(C)(C)c1[nH]nc2c1C(c1cc3ccccc3[nH]c1=O)Nc1cc(C(=O)Nc3ccc(Cl)cc3)ccc1N2` (configuration not stated), the growth in test [1] was 98.8%; in [2], 91.3%; in test [3], 60.5%; in test [4], 61.4%; in test [5], 70.2%; in [6], 73.1%. Also, the growth was 81.7% in [8]; 77.9% in [9]; 71.1% in [11]; 83.8% in [12]; 105% in [13]; 84.2% in test [14]. In addition, the growth in test [15] is 94.9%; in [16] it was 66.3%; in test [18], 18.5%.
With `CCCCCc1cc[n+](CC(=O)c2ccc([N+](=O)[O-])cc2)cc1`, the growth is 94.4% in test [1]; 89.6% in [19]; 87.9% in test [20]; 48.4% in [3]; 59.5% in [4]; 22% in test [5]. For the same molecule, the growth in test [6] is 91.1%; in [7], 45.9%; in [8] it was 106%; in test [9], 49.3%; in test [10], 72.8%; in test [11], 90.9%. Also, the growth in [12] is 72.1%; in test [13] it was 74.6%; in test [14], 103%; in test [15], 113%; in [16], 101%; in [17], 89.2%. The growth in test [18] is 100%.
Regarding `CO[C@H]1NC(=O)N(S(=O)(=O)c2ccc(Cl)cc2)[C@@H]1OC`, the growth in test [1] is 102%; in [19], 93.6%; in test [20] it was 103%; in test [3], 101%; in test [4] it was 97.3%; in [5], 108%. Moreover, the growth is 100% in test [6]; 105% in test [7]; 106% in test [8]; 113% in test [9]; 101% in [10]; 102% in test [11]. The growth is 88% in test [12]; 103% in [13]; 105% in test [14]; 92.5% in test [15]; 112% in test [16]; 102% in test [18].
`Cc1nc2cncc(C#Cc3cncc(C(=O)Nc4ccc(CN5CCN(C)CC5)c(C(F)(F)F)c4)c3)c2nc1C`: the growth was 8.31% (active) in test [1]; 3.88% (active) in test [2]; 36% in [3]; 25.6% in test [4]; -18.1% (active) in test [5]; -32% (active) in [6]. In addition, the growth in test [7] was -77.9% (active); in [8], -8.83% (active); in [9] it was -47.7% (active); in test [10], 6.58% (active); in [11], 4.16% (active); in test [12], -12.5% (active). In addition, the growth in test [13] is 17.5%; in test [14], -5.33% (active); in test [15], -28.4% (active); in test [16], -36.9% (active); in test [17], 16.2%; in test [18], 21.1%.
Consider `C=C[C@@H]1C[C@H](O)Cc2ccccc2N1`, for which the growth in test [1] was 103%; in [19], 102%; in test [20], 108%; in test [3], 99.1%; in test [4], 106%; in test [5] it was 110%. For the same molecule, the growth is 102% in [6]; 104% in test [7]; 112% in [8]; 123% in test [9]; 107% in test [10]; 103% in test [11]. The growth was 99.5% in [12]; 95.5% in [13]; 107% in [14]; 100% in [15]; 99.9% in test [16]; -30.7% (active) in test [17].
On to `CCCCCCN1CSC(=S)N(CCCCCC)C1`, for which the growth in test [1] is 103%; in [2], 115%; in test [4], 83.6%; in [5] it was 94.5%; in [6], 95.3%; in test [7], 91.8%. The growth is 102% in [8]; 124% in [9]; 91.7% in [10]; 104% in test [11]; 79.3% in test [12]; 111% in test [13]. Also, the growth was 109% in [14]; 81.3% in test [15]; 94.2% in test [16]; 88.2% in test [17]; 107% in test [18].
Take `COc1cc2c(cc1O)CCN1C[C@@H](CC(C)C)[C@@H](O)C[C@@H]21`: the growth in test [1] was 106%; in test [19] it was 107%; in test [20] it was 102%; in test [3], 92.1%; in test [4], 86.3%; in test [5], 107%. The growth was 93.1% in test [6]; 97.8% in test [7]; 106% in test [8]; 98.1% in [9]; 95.3% in test [10]; 94.3% in test [11]. The growth in [12] is 88.4%; in test [13], 97%; in test [14], 103%; in test [15], 91.4%; in test [16] it was 107%; in test [17], 107%.
For `C=C(C)[C@@H]1C[C@H](O)Cc2cc(F)ccc2N1`, the growth in test [1] was 100%; in test [19] it was 87.5%; in test [20], 104%; in test [3], 92.7%; in test [4], 91.6%; in [5], 99.3%. Besides, the growth is 95.6% in [6]; 87.1% in test [7]; 103% in test [8]; 76.8% in test [9]; 87.3% in test [10]; 93.8% in test [11]. In addition, the growth was 75.5% in test [12]; 92.3% in test [13]; 94.4% in [14]; 111% in [16]; -62.7% (active) in test [17].
Regarding `O=C(NS(=O)(=O)c1ccc2ccccc2c1)n1cc(-c2ccncc2)c(-c2ccc(Cl)c(O)c2)n1`, the growth was 82.1% in [1]; 70.3% in test [2]; 84.5% in test [3]; 74.2% in test [4]; 77.5% in test [5]; 15.5% in [6]. Also, the growth in [7] is 49.9%; in test [8], 54.6%; in test [9] it was -2.83% (active); in test [10] it was 65.5%; in test [11], 68.8%; in test [12], 56.4%. Besides, the growth was 116% in [13]; 49.6% in test [14]; 96.2% in test [15]; 87.7% in test [16]; 74.1% in test [17]; 78.9% in test [18].
As for `C=C(C)[C@@H]1C[C@@H]2Cc3ccc(Cl)c(C)c3N1O2`, the growth in [1] is 93%; in [19], 93%; in test [20] it was 103%; in test [3], 92.6%; in [4], 87.9%; in test [5], 89.1%. For the same molecule, the growth is 93.4% in [6]; 98.8% in test [7]; 107% in test [8]; 96.4% in [9]; 86.2% in test [10]; 97.3% in test [11]. Also, the growth was 99.3% in test [12]; 53.8% in [13]; 96.8% in test [14]; 89.8% in [15]; 83.2% in test [16]; -68.9% (active) in test [17]. In test [18], the growth is -2.28% (active).
Turning to `N#C/C(=C1C=C/C(=N/O)C(Cl)=C/1)c1ccc(Cl)cc1`, the growth in [1] was 83%; in [19], 89%; in test [20] it was 93.6%; in [3], 46.4%; in test [4], 22.2%; in test [5], 93.5%. In addition, the growth in test [6] is 58.3%; in [7], 7.65% (active); in test [8], 101%; in test [9], 95.1%; in [10], 93.6%; in test [11], 66.6%. Besides, the growth was 44.9% in test [12]; 51.2% in [13]; 67.3% in test [14]; 34% in [15]; 88.1% in test [16]; 7.1% (active) in test [17]. In addition, the growth in [18] is 65.9%.
On to `FC(F)(F)c1cccc(-c2cn3c(ccc4ccccc43)n2)c1`, for which the growth in [1] was 90.9%; in test [2] it was 102%; in test [3] it was 86.9%; in [4] it was 83%; in test [6] it was 79.9%; in [7], 90.1%. For the same molecule, the growth in test [8] was 115%; in test [9], 102%; in test [10], 85.4%; in test [11], 97%; in test [12], 68.1%; in test [13] it was 122%. Besides, the growth in test [14] was 90.3%; in [15], 71.4%; in [16], 94.9%; in test [17], 105%; in [18], 104%.
For the molecule `COc1cc(C2NN=C3c4ccccc4CCC32)cc(OC)c1OC` (configuration not stated), the growth was 72.4% in [1]; 59.8% in test [19]; 79.3% in [20]; 94.7% in test [3]; 75.2% in test [4]; 72.2% in test [5]. Besides, the growth is 69.8% in [6]; 82.4% in test [7]; 101% in [8]; 76.9% in [9]; 72.6% in test [10]; 77.7% in test [11]. Besides, the growth was 41.4% in [12]; 94.1% in [13]; 80.3% in [14]; 65% in [15]; 89.6% in test [16]; 1.98% (active) in [17]. For the same molecule, the growth in test [18] was 60.5%.

The record behind these values is PubChem BioAssay (NCI).
